Source: PubChem BioAssay
Compounds with a hit are over-represented: about 7.5% of the library has one in this group of screens.
Rab9 promoter act = activates the Rab9 promoter. 320,000 compounds, 2.8% hits. Potency, µM (titrated, usually from 9.22 µM), for inactives: top-dose activation, negative = inhibition, most hits filed as activators. Huh7 Rab9 promoter-luciferase reporter, luminescence, 24 h; note: % of control where 0% means no effect; nearly all actives have a fitted effect of over 60% in size
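Rab9 promoter-driven luciferase in stably transfected Huh7 cells; 1500 cells/well rested 2 h, exposed to compound in DMSO for 24 h at 37 °C, 5% CO2. Luminescence read 10 min after adding luciferase reagent at ambient temperature.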
NPC1 promoter act = NPC1 promoter activation; 320,000 compounds, 2.4% hits; Huh7 NPC1 promoter luciferase reporter, 24 h; AID 485313; Potency, µM (top dose mostly 9.22 µM), for the others: at the top dose activation, hits mostly activators; note: % of control where 0% means no effect; nearly all actives have a fitted effect of over 60% in size
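Cells: Huh7 expressing luciferase under the NPC1 promoter, 1500/well. Seeded 2 h, compound added, incubated 24 h at 37 °C. Luciferase reagent, 10 min ambient, then luminescence.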
Luc counter = counter-screen: inhibitors of Kinase-Glo firefly luciferase. AID 1379. Potency, µM (top dose mostly 38.3 µM), for inactives: at the top dose activity change, negative = inhibition, usual class: inhibitors. Q27757. Kinase-Glo luciferase, ATP luminescence, 8 min. 200,000 compounds, 0.28% hits; note: % is set by controls: 0 for no effect and ±100 for the full control effect; nearly all actives have a fitted effect of over 60% in size
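Kinase-Glo luciferase light output from ATP and luciferin was measured with 10 uM ATP, within the enzyme's linear range. Buffer: 50 mM imidazole pH 7.2, 50 mM KCl, 7 mM MgCl2, 0.01% Tween 20, 0.05% BSA; luminescence read after 8 min at ambient temperature.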
SMN2 splice enh = SMN2 splice variant enhancement; 210,000 compounds, 2.8% hits; Potency, µM (top dose mostly 46.1 µM), without a hit: top-dose activity change, positive = activation, actives largely listed as activators; HEK293 SMN2-luciferase splicing reporter, luminescence, 30-36 h; note: % of control where 0% means no effect; nearly all actives have a fitted effect of over 55% in size
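HEK293 cells carry an SMN2 minigene-luciferase reporter in which exon 7 inclusion puts luciferase in frame. Cells were seeded at 2000 cells/well, attached for 10-12 hours, then exposed to compounds for 30-36 hours at 37C before ONE-Glo luminescence.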
ELG1 genotox = induces genotoxicity in HEK293T cells with luciferase-tagged ELG1; HEK293T ELG1-luciferase reporter, luminescence, 16 h; Potency, µM (series often up to 46 µM), for inactives: at the top dose activity change, positive = activation, actives largely listed as activators; 330,000 compounds, 1.3% hits; note: % of control where 0% means no effect; nearly all actives have a fitted effect of over 60% in size
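HEK293T cells expressing luciferase-tagged ELG1 were exposed to compound or DMSO vehicle for 16 hr at 37 °C and 5% CO2. Luciferase activity was then measured with ONE-Glo after 30 min at room temperature.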
FLuc counter = counter-screen for miR-21 project: firefly luciferase inhibitors or activators | purified FLuc, Km substrates, luminescence inhibition | Potency, µM (highest dose often 57.5 µM), for the others: top-dose activity change, negative = inhibition, hits mostly inhibitors | 360,000 compounds, 6.9% hits | AID 588342;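 note: plate controls were vehicle for no effect and reference inhibitor for full effect; nearly all actives have a fitted effect of over 55% in size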
Target sequence (P08659 whole entry, looked up): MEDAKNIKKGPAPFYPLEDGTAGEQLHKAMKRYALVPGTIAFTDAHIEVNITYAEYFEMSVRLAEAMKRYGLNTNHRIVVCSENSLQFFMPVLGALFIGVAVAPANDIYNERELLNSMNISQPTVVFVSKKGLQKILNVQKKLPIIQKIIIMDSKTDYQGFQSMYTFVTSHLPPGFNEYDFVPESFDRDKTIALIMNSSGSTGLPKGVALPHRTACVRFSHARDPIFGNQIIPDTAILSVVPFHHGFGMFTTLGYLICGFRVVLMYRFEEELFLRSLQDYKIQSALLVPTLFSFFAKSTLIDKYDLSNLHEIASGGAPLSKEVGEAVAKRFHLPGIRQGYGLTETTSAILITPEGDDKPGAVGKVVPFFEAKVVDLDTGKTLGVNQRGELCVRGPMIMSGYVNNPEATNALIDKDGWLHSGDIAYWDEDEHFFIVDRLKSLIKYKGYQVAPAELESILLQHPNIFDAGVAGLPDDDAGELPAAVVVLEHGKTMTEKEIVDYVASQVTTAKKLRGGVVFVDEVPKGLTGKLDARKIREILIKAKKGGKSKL
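Purified P. pyralis luciferase (10nM final) with 10uM D-luciferin and 10uM ATP (Km levels) in 50mM Tris acetate pH 7.5, 10mM Mg acetate, 0.01% Tween-20, 0.05% BSA; qHTS 6-point titration, ~60 µM downward; luminescence read.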
* hit, by the source's call; ? = inconclusive; . = not tested or not shown; [ ] = remark or other dose. Calls come from the whole dose curve; as a rule, active = well fitted curve in the direction sought with a large enough effect; inconclusive = small, poorly fitted or top-dose-only effect, or another doubt; inactive = no such curve, though single readings can be large; an effect the other way counts as inactive or inconclusive. Potency is the fitted concentration of half-maximal effect.

SMILES	Rab9 promoter act	NPC1 promoter act	Luc counter	SMN2 splice enh	ELG1 genotox	FLuc counter
Cc1ccc(NC(=O)Cn2c(=O)n(Cc3ccc4c(c3)OCO4)c(=O)c3ccccc32)cc1	.	.	.	4%	.	3%
O=Cc1ccc(-c2nc3ccccc3s2)o1	?	27%	?	11µM*	?	11µM*
COc1cc(-c2nnc(NC(=O)c3ccco3)o2)cc(OC)c1OC	-5%	-1%	.	.	5%	-3%
CC(=O)N(c1nnc(-c2cccc(C)c2)s1)C1CCCC1	?	?	.	.	23%	24µM*
CCCn1nnc(NC(=O)c2cc3ccccc3o2)n1	?	2.5µM*	-7%	10µM*	5.8µM*	19µM*
O=C1CC(c2nnc(Cc3cccc(Cl)c3)o2)CN1c1ccccc1 (configuration not stated)	.	.	.	-8%	.	-9%
Brc1ccc(/C=C/C=N/Nc2nc3ccccc3s2)cc1	.	?	-3%	-18%	2%	9.5µM*
COc1ccc2c(c1)CC(C(=O)NCCN1CCN(c3cccc(Cl)c3)CC1)CO2 (configuration not stated)	.	.	.	.	.	1%
COC(=O)Cc1ccc(NC(=O)C(c2ccccc2)c2ccccc2)cc1	1%	-1%	1%	0%	0%	2%
CCN1CCc2c(sc(NC(=O)c3cc4ccccc4cc3OC)c2C(N)=O)C1	4%	-5%	.	.	10%	9.5µM*
COC(=O)Cn1ncc(N(C)Cc2ccccc2)c(Cl)c1=O	?	2.5µM*	.	.	?	12µM*
C=CCn1c(C)cc(C2=NNC(=NCc3ccccc3)SC2)c1C	2.2µM*	?	-2%	13µM*	?	19µM*
CCc1cccc(C)c1NC(=O)Cn1cc2c(n1)CCCCC2	.	.	.	-7%	.	7%
CCCC/C=C/C(NC(=O)Oc1cccc(C(F)(F)F)c1)c1ccccc1 (configuration not stated)	.	.	0%	-15%	.	.
O=S(=O)(c1ccc2[nH]c3c(c2c1)CCCCC3)N1CCN(c2cccc(Cl)c2)CC1	.	.	.	.	.	0%
O=C(Nc1ccc2nc(-c3ccccc3)[nH]c2c1)c1cccs1	?	20%	-4%	-23%	?	5.4µM*
COc1ccc(/C=C2\SC(=S)N(CC(=O)N(C)C3CCS(=O)(=O)C3)C2=O)cc1 (configuration not stated)	0%	13%	.	.	4%	19µM*
O=C(Cc1nc2ccccc2[nH]1)N/N=C/c1ccccc1	8%	5%	.	.	1%	15µM*
O=C(O)c1cccc(CSc2nnc(-c3ccc(Cl)cc3)o2)c1	-1%	-1%	.	.	17%	19µM*
COc1ccc2nc(NC(=O)c3ccccc3C(=O)O)sc2c1	0%[1.84 µM]	-2%	.	.	2%	9.5µM*
Cc1oc(-c2cccc(Cl)c2)nc1Cn1c(SCc2ccccc2F)nc2ccncc21	.	.	.	11%	.	?
Cc1nc(NC(=O)/C=C/c2ccccc2)sc1C(=O)N1CCCCC1	-5%	1%	-2%	1%	-3%	?
O=C(CN1C(=O)c2cccnc2Oc2ccc(Cl)cc21)Nc1cccc(C(F)(F)F)c1	.	.	.	.	.	1%
Cc1ccc(C(=O)/C=C/c2ccc(-c3ccccc3[N+](=O)[O-])o2)cc1	17%	?	-1%	-1%	11%	19µM*
CCOC(=O)C1(Cc2ccccc2)CCCN(C(=O)C=C(C)C)C1 (configuration not stated)	3.5µM*	?	.	.	?	17µM*
SMILES	Rab9 promoter act	NPC1 promoter act	Luc counter	SMN2 splice enh	ELG1 genotox	FLuc counter
CCn1c(-c2cc(-c3ccc(C)cc3)nc3ccccc23)n[nH]c1=S	9%	9%	-2%	5%	7%	6.7µM*
COc1ccc(O)c(C(=O)CC(=O)c2ccccc2C)c1	3.2µM*	?	-1%	.	?	?
CCc1ccc(-c2nnn(CCC(=O)OC)n2)cc1	-10%	-5%	-7%	-16%	5%	15µM*
COc1ccc2cc(-c3nnc(Nc4ccccc4)s3)c(=O)oc2c1	.	.	.	.	.	2%
Oc1ccc(/C=N/Nc2cccc3cccnc23)c(O)c1	3.2µM*	9%	-12%	13µM*	6.5µM*	4.8µM*
COc1ccc(/C=N/c2c(-c3ccc(OC)cc3)nc3n2CCS3)cc1	18%	-4%	-3%	9%	2%	1.9µM*
CSc1ccc(C(=O)/C=C/c2ccc(N)cc2)cc1	3.2µM*	?	-25%	14µM*	13µM*	0.76µM*
O=S(=O)(NCCc1cn2ccsc2n1)c1ccc(Cl)cc1	.	.	.	.	.	-5%
COC(=O)Cc1ccc(NC(=S)Nc2ccccn2)cc1	?	14%	2%	.	3%	21µM*
CCOc1ccc(N(C)C(=O)C2CCN(S(=O)(=O)c3ccc4c(c3)CCCN4C(C)=O)CC2)cc1	.	.	.	.	.	-5%
CC(=O)c1cccc(NC(=O)CCn2nc(C)c(S(=O)(=O)N(C)C)c2C)c1	.	.	.	.	.	2%
Cc1c(Cl)cccc1Nc1nc(N)nc(CSc2ncccn2)n1	?	23%	16%	8%	16µM*	?
CC(NC(=O)c1ccccc1)C(=O)OCC(=O)c1ccc(Br)cc1 (configuration not stated)	17%	-2%	.	.	6%	-10%
CCOC(=O)Cc1csc(SCC(=O)N2CCN(c3ccccc3)CC2)n1	.	.	.	.	-2%	.
CCOc1ccc(N(c2nc(-c3ccc(OC)c(OC)c3)no2)c2nc(-c3ccc(OC)c(OC)c3)no2)cc1	.	.	.	-5%	.	-4%
COc1ccc(C(=O)N=c2sc3c(C)ccc(OC)c3n2C)cc1	?	?	13µM*	4µM*	0.46µM*	0.6µM*
COc1ccc(NC(=O)NC2COc3ccccc3C2)c(OC)c1 (configuration not stated)	.	.	.	.	.	-1%
O=C(Nc1cc([N+](=O)[O-])ccc1Cl)c1ccc2c(c1)OCO2	4%	4%	-1%	3%	5%	1%
C/C(=N/OC(=O)c1ccccc1Br)c1ccc(C)cc1	17%	18%	.	.	?	2.7µM*
Cc1cc(C(=O)N/N=C/c2cccc([N+](=O)[O-])c2)c(C)o1	27%	18%	-16%	-7%	12%	?
